Compounds with a hit are over-represented: about 3.5% of the library has one in this group of screens.
mHTT-CaM PPI inh = inhibitors of human mutant huntingtin-calmodulin interaction. P42858. AlphaScreen His-mHTT/GST-CaM binding, luminescence. inhibition, % at 15 µM. actives 3.6% (n = 190,000). AID 1671202;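 further: 0% = both proteins with DMSO and 100% = one protein alone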
Pf apPOL block = Pf-apPOL DNA polymerase inhibition; Recombinant Pf-apPOL, molecular beacon fluorescence, 1.5 h; inhibition, % at 10 µM; actives 0.25% (n = 210,000)
An asterisk follows results filed as active; . = not tested or not shown; ! = not active in a repeat. No stated cut-off is given here; in the data, active means inhibition above about 50%; inactive means the rest.

SMILES	mHTT-CaM PPI inh	Pf apPOL block
CC(C)CCNC(=O)c1cc2c(=O)n(C)ccc2n1C	-7.7	-2.1
COc1ccc(-c2coc3c2c(C)cc2oc(=O)c4c(c23)CCC4)cc1	4.0	86.0*
Cc1cc(C(=O)Nc2nnc(-c3ccno3)o2)no1	1.4	9.1
Cc1ccc(-c2cc(C(=O)N3CCN(c4ccccn4)CC3)c(C)[nH]2)cc1C	97.8*	-8.0
COc1ccccc1C1C2=C(CCCC2=O)Nc2nc(-c3cccc(C)c3)nn21 (stereo unspecified)	6.3	-2.0
CN(C)CCCN(C(=O)Cc1ccccc1)c1nc2ccc(Br)cc2s1	100.2*	-5.5
COc1cccc(CNC(=O)C2CCc3nc(N4CCN(C(C)=O)CC4)sc3C2)c1 (stereo unspecified)	5.7	1.9
O=C(NC1CC2CC1CN2C(=O)c1ccc(Cl)s1)c1cccs1 (stereo unspecified)	7.5	-4.1
Cc1cccn2c(=O)c(/C=C3\SC(=S)N(C)C3=O)c(N3CCCCC3)nc12	17.1	.
CC(=O)N(C)c1ccc(NC(=O)c2ccc(Cn3cc(Br)cn3)cc2)cc1	8.0	-0.9
COc1ccc(NC(=O)C2CCCN(c3cn[nH]c(=O)c3)C2)cc1OC (stereo unspecified)	6.9	7.9
CCCn1ncc(N2CCC(C(=O)Nc3ccc(OC)cc3OC)CC2)cc1=O	19.8	-2.2
Cc1ccc(CN2CCc3nc(N4CCC(C)CC4)ncc3C2)cc1	48.9	-1.7
COc1ccc(CC(=O)NC2CC(O)C(CO)C2)cc1 (stereo unspecified)	-5.1	-7.1
O=C1CC(c2ccc(Cl)c(Cl)c2)CC(O)=C1C=NCCN1CCNCC1 (stereo unspecified)	59.0*	-2.9
C=CCOc1ccc(C(Nc2ccccn2)c2ccc3cccnc3c2O)cc1 (stereo unspecified)	99.0*	4.9
Oc1ccc(-c2[nH]ncc2Oc2ccccc2)c(O)c1	44.0	2.5
Cc1cccc(C2CCCN2C(=O)NC2CCCCC2)c1 (stereo unspecified)	-5.7	5.1
O=C(Cc1cccs1)N1CCC(OCc2nc(C3CC3)no2)CC1	-2.6	-1.9
COCCNC(=O)c1cnn2c(C)c(Cc3cc(C)ccc3C)c(C)nc12	31.0	-8.6
Cc1cccc(N2CCN(C(=O)C3CCCN(c4cnn(C)c(=O)c4)C3)CC2)c1C (stereo unspecified)	34.0	-4.4
O=C(Nc1ccccc1Cl)c1cccc(OCc2ccccc2)c1	-123.6	-1.4
O=C(Cc1ccccc1)Nc1ccc(S(=O)(=O)N2CCCC2)cc1	0.9	-8.3
O=C(O)c1[nH]c2ccc(Cl)cc2c1CC(=O)N1CCN(c2cccc(Cl)c2)CC1	63.0*	-3.6
COc1ccc(N(C(F)F)S(=O)(=O)c2cc([N+](=O)[O-])ccc2C)cc1	18.2	-11.6
SMILES	mHTT-CaM PPI inh	Pf apPOL block
Cc1ccc2nc(-c3cccc([N+](=O)[O-])c3)[nH]c2c1	12.5	-3.1
COc1cc2c(C(=O)N3CCC(C(N)=O)CC3)cn(C)c(=O)c2cc1OC	0.0	-0.7
c1ccc(CCN2CCc3nc(N4CCN(c5ccccn5)CC4)ncc3C2)cc1	60.0*	0.6
Cc1c(O)ccc2c1OC(=CN1CCC3(CC1)OCCO3)C2=O	6.3	-0.7
Oc1ccc(Nc2nc(-c3ccc(Cl)c(Cl)c3)cs2)cc1	98.0*	-4.2
Oc1nc(Nc2ccccc2)sc1C=C1C=Nc2ccccc21	69.0*	0.2
COC(=O)c1ccc2c(=O)n(Cc3ccc(F)cc3)c(N3CCSC3)nc2c1	-18.8	-2.3
COc1ccccc1/C=C1\C(=O)Nc2ccc(Br)cc21	30.0	3.3
Cc1ccc(CCNC(=O)c2ccc3c(c2)nc2n3CCCC2)cc1	9.8	4.2
CCNC(=O)Cc1nnc(-c2ccc(C)cc2)o1	-6.5	-1.7
Cn1c2ccc(Br)cc2c2nnc(SCCN3CCOCC3)nc21	80.0*	-2.0
CCCCC(=O)N1CC(C)C(c2nc(-c3ccccc3)no2)C1 (stereo unspecified)	-0.2	-4.0
CC(C)(C)C(=O)N1CCCC(c2ccnc(Nc3cccc(F)c3)n2)C1 (stereo unspecified)	77.9*	-3.3
O=C1C=CC(=Nc2ccc(Br)cc2)C=C1	87.0*	-5.2
COc1ccccc1CCN1COc2ccc3c(=O)c(-c4ccc(OC)c(OC)c4)coc3c2C1	-9.3	-10.0
COc1cccc(C2N(c3ccc(Cl)c(Cl)c3)C(=O)C3CCCN32)c1OC (stereo unspecified)	100.1*	-3.9
COc1cccc(OCc2noc(-c3cccc(Cl)c3)n2)c1	-43.4	-0.7
O=C(NCCOc1ccc(-c2ccccn2)nn1)c1cccs1	100.3*	-14.8
CCCC(=O)N1CCCC(c2ccnc(Nc3ccc(C)cc3)n2)C1 (stereo unspecified)	3.1	-1.5
Cc1ccc(NS(=O)(=O)c2cccc(C(=O)Nc3cccc([N+](=O)[O-])c3)c2)cc1	23.0	0.4
COc1cccc(C2C=C(c3ccc(C)cc3)Nc3ncnn32)c1OC (stereo unspecified)	31.0	-1.5
O=C(O)CSc1cccc2cccnc12	10.6	-1.1
O=C(Nc1ccc(N2CCCC2)cc1)c1ccccc1[N+](=O)[O-]	83.7*	-5.9
Cc1nc(-c2cnccn2)nc2c1CCC(=O)N2Cc1ccccc1	8.7	-1.3
CCCn1c(C(=O)N(C)Cc2ccccc2)cc2sc(C)cc21	91.1*	-11.7
SMILES	mHTT-CaM PPI inh	Pf apPOL block
O=C(NCCCN1CCCCC1)c1ccc(N2CCNC(c3ccccc3)C2)nc1 (stereo unspecified)	4.4	-5.0
CCC(C(=O)Nc1cccc(C(C)=O)c1)c1ccccc1 (stereo unspecified)	-9.3	-7.4
COc1ccc(-c2c3c(=O)n(C)c(=O)n(C)c3cn2-c2ccc(C)cc2C)cc1	15.0	-3.8
Cn1nc(COCc2ccccc2)c2c1CCN(C(=O)Cc1cccc(F)c1)C2	55.5*	-2.4
CC1=NOC(=O)/C1=C/c1ccccc1OCc1ccc(Br)cc1	54.0*	1.2
Cc1nc(C(=O)Nc2ccc(F)cc2Cl)c(C)o1	-15.9	7.2
FC(F)(F)c1cc(-c2ccccc2)nc(NCc2cccs2)n1	-272.0	5.8
COCCn1cc2c3c(cccc31)CN(C(=O)Nc1cc(Cl)ccc1C)CC2	11.0	-0.3
CC1(C)CC(N2COc3ccc4c5c(oc4c3C2)C(=O)c2ccccc2C5=O)CC(C)(C)N1	96.0*!	36.8
Cc1cccc(N2CCN(C(=O)c3cn4c(n3)CCCC4)CC2)c1C	54.0*	0.0
O=[N+]([O-])c1ccc(/C=C/S(=O)(=O)N2C=Cc3ccccc3C2c2c[nH]c3ccccc23)cc1 (stereo unspecified)	57.0*	1.9
COc1ccccc1-n1ccnc(NC(=O)c2ccccc2)c1=O	-1.5	-1.7
CCc1ccccc1NC(=O)C1CC(=O)N(CCc2c[nH]c3ccc(F)cc23)C1 (stereo unspecified)	6.1	-2.7
COc1cccc(/C=C2\C(=O)NN(c3ccccc3)C2=O)c1	6.0	1.7
COCCCNC(=O)N1CCCC1c1ccc(Cl)cc1 (stereo unspecified)	-5.9	-2.3
COc1ccc(OC)c(S(=O)(=O)n2nnc3ccccc32)c1	100.0*	-4.4
O=C(O)c1cc2c3c(c1)C1C=CCC1C(c1ccc(F)cc1)N3CC1CC=CC21 (stereo unspecified)	96.0*	-1.8
CCOc1ccc(CC(=O)N2CCN(C3=NC=CN4CC(C)N=C34)CC2)cc1 (stereo unspecified)	17.6	-20.8
